# Bioassay records deposited in PubChem by National Center for Advancing Translational Sciences (NCATS).
# ALDH1A1 inh: inhibitors of human aldehyde dehydrogenase 1A1; P00352; Purified ALDH1A1, NADH fluorescence, propionaldehyde substrate; Potency, µM (highest dose often 75.3 µM), actives largely listed as inhibitors; 7.3% of 220,000 active; AID 1030
# HPGD inh: blocks human HPGD enzyme activity; P15428; purified HPGD, NADH fluorescence kinetic, PGE2 substrate; Potency, µM, usual class: inhibitors; 4.3% of 150,000 active; AID 894
# Target sequence (P15428 whole entry, looked up): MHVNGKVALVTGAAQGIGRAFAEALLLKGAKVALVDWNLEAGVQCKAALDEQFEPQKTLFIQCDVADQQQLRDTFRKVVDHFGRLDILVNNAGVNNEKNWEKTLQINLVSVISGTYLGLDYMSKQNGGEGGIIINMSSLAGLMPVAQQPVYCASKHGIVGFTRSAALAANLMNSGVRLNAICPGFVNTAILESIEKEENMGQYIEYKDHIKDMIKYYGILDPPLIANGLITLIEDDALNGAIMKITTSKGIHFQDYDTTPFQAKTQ
#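 20 nM HPGD preincubated 15 min at room temperature with compound in 50 mM Tris-HCl pH 8, 0.01% Tween 20. Started with 1 mM NAD+ and 30 uM prostaglandin E2; NADH fluorescence (360/450 nm) read 5 times over 30-s intervals, last minus first.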
# LMNA splice mod: LMNA splicing modulation; HeLa LMNA splicing GFP/RFP minigene ratio, 48 h; Potency, µM (highest dose often 46.1 µM), most hits filed as inhibitors; 0.01% of 200,000 active; active means well fitted inhibition curve with a large enough effect in the signal ratio, with a control signal flat, not every such curve was filed as active; inconclusive means small, poorly fitted or top-dose-only effect, or effect the other way, or a change in a side signal; the % refers to the signal ratio
#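 S3 HeLa stable clones carrying a lamin A-EGFP splicing minigene plus DsRed2 were seeded at 600 cells/well in Opti-MEM with 2% FBS, pin-dosed and incubated 48 h at 37°C. Acumen cytometry (488 nm) gave the GFP/RFP total-intensity ratio.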
# 12-hLO inh: 12-hLO (ALOX12) enzyme inhibition | P18054 | 0.12% of 150,000 active | purified 12-hLO, xylenol orange hydroperoxide absorbance | AID 1452 | Potency, µM (titrated, usually from 57.1 µM), actives largely listed as inhibitors; active means well fitted inhibition curve with a large enough effect; inconclusive means small, poorly fitted or top-dose-only effect; further: nearly all actives have a fitted effect of over 55% in size
#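 Lipoxygenase turnover measured by absorbance at 573 and 405 nm after Fe-XO development. Human 12hLO 150 nM, arachidonate 40 uM, pH 7.0 Hepes buffer with detergent; 15 min compound preincubation, 30 min reaction.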
# PNC inhibitor: inhibitors of perinucleolar compartment assembly | 3.1% of 140,000 active | activity change (PNC), negative = inhibition, % at 10 µM | PC3M PTB-GFP, PNC prevalence imaging, 16 h; hits give low values;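 active means readout at or below -70, meaning at least 70% loss of cells showing the perinucleolar compartment, a nuclear body marking cancer cells; inconclusive means readout between -30 and a set limit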
#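 Read-out is percentage of cells bearing a perinucleolar compartment, from automated 20x imaging of fixed, Hoechst-stained PC3M PTB-GFP cells. Cells were seeded 4 h, then exposed 16 h to compound (23 nl of library stock) in duplicate plates.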
# Hits are given with their value; . = inactive; ? = inconclusive; / = no result shown; [ ] = dose if it differs, or a comment. In the library only some 10% were active in any assay of this set; here they are far more common. Unless noted, the call rests on the fitted dose curve; in most records, active means well fitted inhibition curve with a large enough effect (not every such curve was filed as active); inconclusive means small, poorly fitted or top-dose-only effect, or another doubt; inactive means no such curve, though single readings can be large or run the other way.
SMILES,ALDH1A1 inh,HPGD inh,LMNA splice mod,12-hLO inh,PNC inhibitor
CCNC(=S)Nc1ccc(Cl)c([N+](=O)[O-])c1,.,/,.,/,/
CC(NC(=O)CNC(=S)N(Cc1cccs1)C1CCCC1)c1ccccc1 (stereo unspecified),16µM,/,?,/,/
COCCNC(=O)c1ccc(-n2c(=O)c(=O)[nH]c3ccccc32)cc1,.,.,/,.,/
Cc1ccc(CN2C(=O)C3CCCN3c3ccc(C#N)cc32)cc1 (stereo unspecified),?,?,.,?,.
Cc1ccc(C(=O)CC(=O)c2ccc(C(C)(C)C)cc2)cc1,.,/,.,/,/
COc1ccc(-c2cc(C(=O)OCC(=O)c3cccc([N+](=O)[O-])c3)c3cc(C)ccc3n2)cc1,.,.,.,.,.
COc1ccc(CCn2c(-c3ccc(C(C)(C)C)cc3)n[nH]c2=S)cc1OC,.,/,/,/,/
O=S(=O)(CCSc1nc2ccccc2o1)Cc1ccccc1,20µM,.,.,.,?
O=C(c1cccc(Br)c1)N1CCCC1,.,18µM,.,.,.
COC(=O)C1=C(C)NC(=O)/C1=C\c1cc(C)n(-c2c(C)cccc2C)c1C,17.8µM,.,.,.,.
CN1C(=O)C(O)(CC(=O)/C=C/c2ccco2)c2cc(Br)ccc21 (stereo unspecified),24µM,/,/,/,/
Cc1cccc(/C=N/NC(=O)C2CCCNC2=O)c1 (stereo unspecified),.,.,.,.,-84.7
O=c1[nH]c(SCc2n[nH]c(=S)n2-c2ccccc2)nc2ccccc12,.,.,.,.,.
CCCCCCC(=O)OCC(=O)c1ccc2c(c1)NC(=O)CO2,3.5µM,/,.[9.22 µM],/,/
COC(=O)c1cc(NC(=O)CSC2=NCCS2)cc(C(=O)OC)c1,12.6µM,/,/,/,/
COc1ccc(CN2CCC(CO)(Cc3ccccc3C(F)(F)F)CC2)c(F)c1,.,/,/,/,/
NC(=S)N/N=C/c1ccc(-c2ccccc2)o1,.,/,?,/,/
COc1ccc(CCNC(=O)C2CCN(S(=O)(=O)c3cc(OC)ccc3OC)CC2)cc1,?,.,.,.,-83
CC(=O)c1ccc(N2CCN(c3ncnc4c3cnn4-c3cc(Cl)ccc3C)CC2)cc1,/,/,.,/,/
COc1ccccc1CNC(=O)c1ccc(OCC2CCCO2)cc1 (stereo unspecified),.,.,.,.,.
CC1CCC(NC(=S)NCCN(C)C)CC1 (stereo unspecified),1.6µM,/,/,/,/
C/C(=N\Nc1ccc(Cl)cc1)c1ccccn1,?,.,.,?,?
CCn1c(C)nc2cc(C(=O)NNC(=S)Nc3ccccc3Cl)ccc21,32µM,.,.,.,.
O=Cc1cccn1-c1sc2c(c1C(=O)O)CCCC2,.,.,.,.,.
CCN(CC)C(=O)c1sc2c(c1C)c(=O)n(-c1ccc(C)c(C)c1)c(=O)n2CC(=O)Nc1ccc(F)cc1,/,/,.,/,/
SMILES,ALDH1A1 inh,HPGD inh,LMNA splice mod,12-hLO inh,PNC inhibitor
O=C1C2C3C=CC(C4CC34)C2C(=O)N1/N=C/c1ccc([N+](=O)[O-])s1 (stereo unspecified),?,?,.,.,?
CC(C)c1nnc(NC(=O)C2CCCCC2)s1,.,.,.,.,-118
Cc1ccccc1OCC(O)Cn1c(Br)nc2c1c(=O)[nH]c(=O)n2C (stereo unspecified),.,/,/,/,/
Clc1ccc(N2CCN(c3ncnc4c3nc3n4CCCC3)CC2)cc1,/,/,.,/,/
COc1ccccc1N1CCN(c2ncnc3c2nnn3C)CC1,/,/,.,/,/
CC(=O)N[C@@H](Cc1c[nH]c2ccccc12)C(=O)OCC(=O)Nc1ccc(S(=O)(=O)N(C)C)cc1,4µM,/,/,/,/
Cc1cc([N+](=O)[O-])cnc1NC(C)c1ccccc1 (stereo unspecified),22µM,.,.,.,.
O=C(O)c1cc([N+](=O)[O-])ccc1NCc1ccccc1Cl,.,/,/,/,/
CCOC(=O)c1c(NC(=S)Nc2ccccc2)sc(C)c1C,25.1µM,22.4µM,.,.,?
CCc1nc(SC)ncc1C(=O)N1CCN(c2cc(C)ccc2C)CC1,/,/,.,/,/
CCN(C(=O)COc1cc(=O)n(CC)c2ccccc12)c1cccc(Cl)c1,6.3µM,.,.,.,.
CC1CCN(C(=O)c2ccc3c(c2NCCO)C(=O)c2ccccc2C3=O)CC1,?,22µM,.,.,?
CC(NC(=S)Nc1ccccc1Cl)C(c1ccccc1)N1CCOCC1 (stereo unspecified),28.2µM,.,.,.,.
Cn1c(=O)c(-c2cccs2)nc2cnc(Oc3ccccc3)nc21,?,.,/,.,/
O=C(Oc1ccc(C(=S)N2CCC(O)CC2)cc1)c1ccc(Cl)cc1,.,/,/,/,/
O=C(O)Cc1sc(NCc2ccco2)nc1-c1ccccc1,3.5µM,/,.,/,/
CC(=O)NC(Cc1c[nH]c2ccccc12)C(=O)Nc1ccc2c(c1)OCO2 (stereo unspecified),.,.,.,.,.
O=C(O)CSc1ccccn1,.,.,.,.,?
COc1ncc2nc(-c3ccc(F)cc3)c(=O)n(CCc3ccccc3)c2n1,.,/,.,/,/
Cc1noc(/C=C/N(C)C)c1S(=O)(=O)N(C)CC(=O)N1CCc2ccccc21,.,.,.,.,.
Cc1cc(C(=O)N/N=C/C=C/c2ccc([N+](=O)[O-])cc2)n[nH]1,.,/,.,/,/
NC(=O)c1c(NC(NC(=O)c2ccco2)(C(F)(F)F)C(F)(F)F)sc2c1CCCC2,32µM,.,.,.,?
O=C(O)c1cc(N/N=C/c2ccc(N3CCOCC3)s2)ccc1Cl,2.8µM,?,.,.,.
Cc1cccc(N(Cc2ccccc2)C(=O)CCl)c1,0.28µM,/,/,/,/
CCC1Oc2ccc(C)cc2N(CC(=O)N(Cc2cccnc2)Cc2ccc(C)o2)C1=O (stereo unspecified),3.2µM,28µM,.,.,.
SMILES,ALDH1A1 inh,HPGD inh,LMNA splice mod,12-hLO inh,PNC inhibitor
Cc1cc(O)c(C=Nc2cccc(Cl)c2)c(=O)o1,.,.,.,.,.
Cc1ccc(C(=O)COC(=O)c2cnccn2)cc1,.,.,.,.,-102.2
CC(=O)c1ccc(NC(=O)c2cccs2)cc1,.,.,.,.,-111
C=C(C)CNC(=S)Nc1sc2c(c1C(=O)OCC)CC(C)(C)OC2,12.6µM,/,.,.,.
Cc1nn(-c2ccccc2)c(C)c1/C=N/NC(=O)c1cc(-c2cccs2)[nH]n1,.,.,?,.,-115
COc1ccc(-c2nc(C)c(CCNC(=O)C(=O)Nc3c(C)cccc3C)s2)cc1OC,/,/,.,/,/
CCOC(=O)c1c(C)oc2nc(C)nc(N3CCN(c4cccc(C)c4C)CC3)c12,/,/,.,/,/
COc1ccc2c(C=O)cn(C)c2c1,2.2µM,/,.,/,/
